# An excerpt weighted towards active compounds, which were near 3.9% of everything screened.
# 3CLpro inhibitor: SARS-CoV 3CLpro protease inhibition; P0C6X7; recombinant SARS-CoV 3CLpro, quenched FRET peptide cleavage; inhibition, % at 6 µM; 290,000 compounds, 0.14% hits; in the data active = inhibition above about 12%
# Bead autofluor: compound fluorescence in toxin protease inhibitor counterscreen | compound autofluorescence counterscreen, microsphere flow cytometry; stronger effect = higher value | fluorescence intensity (no concentration beside the values) | 360,000 compounds, 3.1% hits; in the data active = fluorescence intensity above about 16000; inconclusive = no clear call, values can overlap the other calls
# CCHF vOTU inh: CCHFV vOTU protease inhibition. inhibition, % at 11.5 µM. 370,000 compounds, 0.55% hits. Pep-AMC fluorescence; in the data active = inhibition above about 30%; also: 0% = vehicle wells with enzyme and 100% = no enzyme wells
# BoNT A protease: blocks Botulinum neurotoxin A light chain protease; inhibition, % at 10 µM; AID 588499; multiplex microsphere protease substrate cleavage, flow cytometry; 360,000 compounds, 0.17% hits; also: plate controls were buffer without enzyme for full effect and enzyme alone for no effect
# BoNT-F LC inh: BoNT F light chain protease inhibition | Multiplex microsphere protease cleavage assay, flow cytometry | inhibition, % at 10 µM | 360,000 compounds, 0.22% hits | AID 588497; in the data active = inhibition above about 35%, passing the limit was not always enough; inconclusive = no clear call, values can overlap the other calls; also: plate controls were buffer without enzyme for full effect and enzyme alone for no effect
# Anthrax LF prot: blocks Bacillus anthracis lethal factor protease | multiplex microsphere protease cleavage assay, LF | inhibition, % at 10 µM | 360,000 compounds, 0.12% hits; also: plate controls were buffer without enzyme for full effect and enzyme alone for no effect
# * hit, by the source's call; ? = inconclusive; . = no result shown. Rule as the data show it, unless noted: active = inhibition above about 30%; inconclusive = no clear call, values can overlap the other calls; inactive = below that.
SMILES,3CLpro inhibitor,Bead autofluor,CCHF vOTU inh,BoNT A protease,BoNT-F LC inh,Anthrax LF prot
COC(=O)C1C(=O)/C(=C(/C)N2CCCC2)C(=O)CC1(C)C (centres undefined),3,23073*,0,?,-1,0
COc1cccc(NC(=O)N(CCCN2CCOCC2)C(C)c2cc3ccccc3o2)c1 (centres undefined),-10,21426*,-14,3,4,1
CCOC(=O)C1CCCN(C2CC(=O)N(c3ccccc3)C2=O)C1 (centres undefined),-6,2082,-4,0,-2,-1
COc1ccc2c(c1OC)C(=O)N(c1ccc(C)cc1)C2,0,5841,-7,-1,-2,-5
COc1ccc(C(=O)ON=C2CCN(c3ccc([N+](=O)[O-])cc3)CC2)cc1,-1,5549,4,1,0,-7
Cc1ccc(C)c(N2CCN(C(=O)c3ccc4c(c3)c(C)c(C)n4C)CC2)c1,7,5724,20,-2,-3,-3
O=C(NCc1cccs1)c1cc(-c2cccs2)on1,1,22229*,-9,4,6,-1
Nc1nc(-c2cc(Cl)cc(Cl)c2OC(F)F)cs1,2,4556,-9,0,-1,-7
Cc1ccc(S(=O)(=O)CNC(=S)c2cccc(Cl)c2)cc1,3,2536,6,0,-3,-2
O=C(NCC1CCCO1)c1cccc(Br)c1 (centres undefined),-5,16290*,-4,?,-2,2
COc1ccc(-n2c(O)c(C=Nc3ccccc3)c3ccccc3c2=O)cc1,-1,3597,-4,-1,-5,-8
O=C(CSc1nnc(NC2CCCCC2)s1)Nc1ccc(N2CCOCC2)cc1,-6,22057*,-11,1,2,1
COc1cccc(-c2[nH]nc3c2C(c2ccsc2)C(C#N)=C(N)O3)c1 (centres undefined),2,22773*,-1,2,0,1
COc1ccc(CC(C)N2CCN(Cc3ccccc3)CC2)c(OC)c1 (centres undefined),1,18004*,-11,8,10,-1
COc1cccc(CNC(=O)CCS(=O)(=O)c2ccc3c(c2)NC(=O)CO3)c1,0,5196,10,0,8,0
Cc1nc(SCC(=O)Nc2ccc(Cl)cc2[N+](=O)[O-])nc(C)c1C,4,2092,-3,-1,-4,-1
CC(C)(C)C(=O)c1cnc(Nc2ccccc2Cl)s1,0,2982,2,0,0,2
COCCNC(=O)c1ccc(-n2c(SCc3cc(F)ccc3F)nc3ccccc3c2=O)cc1,-5,2115,-9,0,-6,-4
CC(C(=O)NC1=NCCS1)N1C(=O)c2ccccc2C1=O (centres undefined),3,23583*,-3,-2,-7,-4
Cc1ccc(O)c(-c2cc(C(F)(F)F)[nH]n2)c1,1,21889*,8,?,-9,-2
CC(C)(C)c1nc(CN2CCCCC2)cc(CN2CCCCC2)c1O,3,4682,8,0,1,-6
C#CCOC(=O)Nc1cccn(Cc2c(Cl)cccc2Cl)c1=O,-1,16958*,-8,-3,-3,-5
CCN1CCCCC(NC(=O)c2ccccc2)C1=O (centres undefined),.,.,-5,.,.,.
CCN1CCn2c1nc(N1CCCCC1)nc2=O,-3,10308,-1,1,1,2
CCOc1ccc2nc(SCC(=O)c3ccc(O)cc3O)sc2c1,3,4049,8,1,-1,6
SMILES,3CLpro inhibitor,Bead autofluor,CCHF vOTU inh,BoNT A protease,BoNT-F LC inh,Anthrax LF prot
O=C(c1ccco1)C12CN3CN(CN(C3)C1)C2,5,21201*,5,4,2,-4
CN1CCN(c2ccccc2NC(=O)Cc2ccc(Cl)cc2)CC1,-2,21557*,.,5,2,1
COC(=O)c1cc(-c2cccs2)c(=O)n2c1CCC2,.,.,-76,.,.,.
CSc1ccccc1NC(=O)Nc1cccc(Cl)c1,3,23180*,-1,0,0,-2
CN(Cc1ccccc1)C(=O)c1ccccc1NC(=O)c1ccccc1,0,22709*,-4,3,2,0
CC(Oc1cc2oc(=O)c3c(c2cc1Cl)CCC3)C(=O)NCc1ccccn1 (centres undefined),-6,5714,-9,0,-1,-3
Cc1cccc(C)c1NC(=O)CN1CCN(C(=O)c2cc(C3CC3)nn2-c2ccccc2)CC1,.,3162,-7,-1,-8,-6
CC(C)C(NS(=O)(=O)c1c(Cl)cccc1Cl)C(=O)OCC(=O)c1c[nH]c2ccccc12 (centres undefined),3,4613,10,58*,-16,15
CCOC(=O)C1CCCN(Cc2cc(Br)c(OC)cc2OC)C1 (centres undefined),-6,22833*,-13,0,0,-1
CN1CC[n+]2cnc3ccccc3c21,6,18857*,-10,?,6,-12
O=C(N1CCOCC1)N1CCCC(c2nc(-c3cccs3)no2)C1 (centres undefined),-8,20689*,-8,0,0,1
CC(C)c1ccc(CN2CCC2(C)C(=O)Nc2ccc3c(c2)OCO3)cc1 (centres undefined),.,3959,17,0,-7,-14
O=C(NC(CC1=CCCCC1)c1ccccc1)C(F)(F)F (centres undefined),.,.,2,.,.,.
CN(C(=O)COC(=O)C1CCN(S(=O)(=O)c2cccs2)CC1)C1CCS(=O)(=O)C1 (centres undefined),-2,20892*,-1,?,6,-3
O=C1C=CC(=O)N1c1cccc2cccnc12,.,4078,-7,-1,-6,-3
COc1cc2c(cc1NC(=O)CSc1nnc(COc3ccccc3)n1Cc1ccco1)oc1ccccc12,.,.,5,.,.,.
COc1ccc(C(C)=O)cc1CSc1nnc(C)n1-c1ccccc1,4,7580,-5,2,10,2
C(=C\c1ccccc1)/CN1CCN(C(c2cccc3ccccc23)c2nnnn2C2CCCC2)CC1 (centres undefined),.,6355,2,0,-4,-9
COCCCN1C(=O)c2ccc(C(=O)O)cc2C1=O,3,21024*,0,6,7,-3
CCCCCn1c(CN2CCN(Cc3ccccc3)CC2)nc2c1c(=O)n(C)c(=O)n2C,-3,20660*,3,5,7,-8
CC(C)NC(=S)N/N=C1\CCCc2ccccc21,-1,4470,6,0,-3,0
COc1cc(Cc2nccc3cc(OC)c(OC)cc23)c(NC(C)=O)cc1OC,4,4196,-8,0,-3,2
CCc1ccc(N2CSC3=C(C#N)C(c4cccs4)CC(=O)N3C2)cc1 (centres undefined),-8,25679*,.,-5,-4,-2
CC(C)C(=O)NC(Nc1ccccc1F)C(Cl)(Cl)Cl (centres undefined),2,21522*,-8,4,6,2
Cc1ccccc1C(=O)N1CCC(C(=O)OCc2nc(N)nc(Nc3ccccc3)n2)CC1,.,7858,1,0,0,-3
CN1CCN(c2ccccc2NC(=O)c2cccc([N+](=O)[O-])c2)CC1,-1,3821,-1,0,-33,-16
Cc1cc(C)c(C#N)c(Nc2ccccc2)n1,1,21778*,-3,-4,-6,0

# Assay outcomes (PubChem)
